An excerpt weighted towards active compounds, which were near 6.1% of everything screened.
Hsp90 Hop PPI: qHTS Assay for Disrupters of an Hsp90 Co-Chaperone Interaction. actives 0.44% (n = 71,000). Hsp90 C-terminal peptide / TPR2A (Hop) interaction, human. Potency, µM (doses to about 57 µM), for the others: at the top dose activity change, negative = inhibition. AlphaScreen TPR2A-His6 binding biotin-Hsp90 C-terminal peptide; active = well fitted curve in either direction with a large enough effect; inconclusive = small, poorly fitted or top-dose-only effect, or another doubt
ERK AVP inh: qHTS Assay for Inhibitors of the ERK Signaling Pathway using a Homogeneous Screening Assay | Potency, µM (series often up to 57.5 µM), without a hit: at the highest dose activity, negative = inhibition, most hits filed as inhibitors | AID 995, 2007 | HEK293-V1b, vasopressin-stimulated pERK AlphaScreen | actives 0.99% (n = 72,000); note: nearly all actives have a fitted effect of over 55% in size
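Overnight-seeded V1b-HEK293 cells in 1% FBS got compound, then vasopressin (25 nM final, 5 min, 37C), then lysis buffer. AlphaScreen detection of phospho-ERK; activity normalized to basal and full-stimulation controls.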
ALOX15 inhib: qHTS Assay for Inhibitors of 15-hLO (15-human lipoxygenase); Potency, µM (doses to about 57.1 µM), without a hit: at the top dose activity change, negative = inhibition, actives largely listed as inhibitors; Polyunsaturated fatty acid lipoxygenase ALOX15 (Homo sapiens), P16050; actives 1.4% (n = 74,000); AID 887, 2007; purified 15hLO-1, xylenol orange hydroperoxide absorbance; note: nearly all actives have a fitted effect of over 55% in size
Target sequence (P16050 whole entry, looked up): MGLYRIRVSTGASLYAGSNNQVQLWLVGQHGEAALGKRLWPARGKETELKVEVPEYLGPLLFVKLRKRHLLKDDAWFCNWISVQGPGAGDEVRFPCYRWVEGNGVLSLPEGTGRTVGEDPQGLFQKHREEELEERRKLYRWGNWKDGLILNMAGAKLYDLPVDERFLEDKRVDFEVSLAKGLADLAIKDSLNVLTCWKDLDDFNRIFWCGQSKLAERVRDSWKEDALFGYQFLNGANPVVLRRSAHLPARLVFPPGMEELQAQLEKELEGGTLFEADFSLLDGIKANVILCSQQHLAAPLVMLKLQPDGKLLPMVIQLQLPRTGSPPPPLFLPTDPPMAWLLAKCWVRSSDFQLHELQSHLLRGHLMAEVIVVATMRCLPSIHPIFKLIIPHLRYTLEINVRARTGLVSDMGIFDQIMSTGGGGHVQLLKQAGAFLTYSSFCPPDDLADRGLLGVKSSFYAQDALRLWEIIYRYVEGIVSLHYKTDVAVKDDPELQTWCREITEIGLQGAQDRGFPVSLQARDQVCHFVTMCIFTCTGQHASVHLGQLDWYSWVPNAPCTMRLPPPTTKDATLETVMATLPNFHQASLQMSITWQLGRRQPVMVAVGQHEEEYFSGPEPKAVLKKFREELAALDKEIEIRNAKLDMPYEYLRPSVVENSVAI
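Compounds were preincubated 15 min at room temperature with 40 nM purified human enzyme (25 mM Hepes pH 7.5, 0.01% Triton X-100); 50 uM arachidonic acid reacted 6 min. Fe-xylenol orange detection, 30 min, absorbance ratio 573/405 nm.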
PK Bst: Pyruvate Kinase; purified pyruvate kinase, luminescence ATP production; ribose 5-phosphate activator present at AC10; Potency, µM; actives 1.2% (n = 51,000); in the data active = potency below about 11 µM; inconclusive = mostly about 12 µM to 25 µM;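 the screen sought inhibitors and activators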;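 note: scaled between full activation by ribose 5 phosphate and full inhibition by luteolin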
FLuc inh: qHTS Assay for Inhibitors of Firefly Luciferase. Luciferin 4-monooxygenase (Photinus pyralis), P08659. actives 2.2% (n = 72,000). purified firefly luciferase, luminescence, 8 min. Potency, µM (top dose mostly 57.1 µM), for inactives: top-dose activity change, negative = inhibition, actives largely listed as inhibitors; note: nearly all actives have a fitted effect of over 40% in size
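Firefly luciferase (PKLight detection mix) with 10 uM ATP in pH 7.2 imidazole buffer (KCl, MgCl2, Tween 20, BSA). Compounds tested across a concentration series (qHTS). Luminescence read after 8 min at ambient temperature.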
Tau filament bind: qHTS Assay for Tau Filament Binding. Microtubule-associated protein tau (Homo sapiens), P10636. recombinant tau filaments, thioflavin S fluorescence, 15 h; filaments grown with octadecylsulfate alongside compound. Potency, µM (doses to about 57.1 µM), for inactives: top-dose activity change, negative = inhibition. actives 2% (n = 71,000). AID 596, 2007;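 note: actives lower thioflavin S fluorescence by blocking filaments or displacing dye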
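ThS-based fibril read: tau 1 uM final, inducer ODS 30 uM final, 37 C for 15 h, ex 450/em 510 nm.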
An asterisk follows results filed as active; ? = inconclusive; . = not tested or not shown; [ ] = another dose, or the depositor's remark. Unless noted, calls come from the whole dose curve; as a rule, active = well fitted curve in the direction sought with a large enough effect; inconclusive = small, poorly fitted or top-dose-only effect, or another doubt; inactive = no such curve, though single readings can be large; an effect the other way counts as inactive or inconclusive. Unless noted, % is set by controls: 0 for no effect and ±100 for the full control effect; potency is the fitted concentration of half-maximal effect.

SMILES	Hsp90 Hop PPI	ERK AVP inh	ALOX15 inhib	PK Bst	FLuc inh	Tau filament bind
CN(c1cccc(NC(=O)Nc2cccc(Cl)c2)c1)S(C)(=O)=O	0.9%	-25.0%	-8.4%	?	10µM*	6.0%
C=CCCCCCC	-3.6%	-7.1%	4.0%	.	.	11.0%
CCN1CCCC1CNC(=O)c1ccc(-n2c(=O)c(=O)[nH]c3ccccc32)cc1 (stereo not given)	.	.	-1.2%	.	.	.
O=C1CSC(=Nc2ccccc2Cl)N1	-3.9%	9.1%	5.3%	.	-5.5%	-5.9%
O=C(O)c1ccc(Cl)c(S(=O)(=O)Nc2ccccc2)c1	.	.	-4.0%	.	.	.
CCOc1ccc2nc(NC(=O)CSc3nnc(-c4ccncc4)n3CC3CCCO3)sc2c1 (stereo not given)	1.1%	-6.3%	5.7%	4.67*	2.51µM*	-15.0%
CCN(CC)CCCCC1CCN(CC(=O)N2c3ccccc3C(=O)Nc3cccnc32)CC1	.	1.9%	?	.	.	.
C[C@@]12CC[C@H]3[C@H](CC=C4C[C@@H](O)CC[C@@]43C)[C@@H]1CC[C@@H]2N(CCO)CCO	-1.3%[11 µM]	-0.3%[11.5 µM]	5.0%[11.4 µM]	.	2.9%[11.4 µM]	15.4%[11.4 µM]
C=C[C@@]1(C)CC(=O)[C@@]2(O)[C@@]3(C)[C@@H](O)CCC(C)(C)[C@@H]3[C@H](OC(=O)CCN(C)C)[C@H](OC(C)=O)[C@@]2(C)O1	?	1µM*	-5.1%[25.6 µM]	.	-1.4%	-26.8%
Cc1ccc(C(=O)Nc2nnn(C)n2)cc1	-2.2%	-4.1%	5.3%	.	25.1µM*	2.7%
C=CCCCCCCCCCCC/C=C/C(O)COC(C)=O (stereo not given)	.	-20.0%	0.3%	.	.	.
Cn1nnnc1SCc1csc(Nc2ccccc2)n1	-1.1%	24.7%	-6.1%	>57	-4.3%	-11.5%
O=C(CSc1nnc(COc2ccccc2Cl)o1)NC(=O)NC1CCCC1	-2.2%	20µM*	-0.9%	>57	-2.9%	8.4%
CCN(CC)S(=O)(=O)c1cc(C(=O)OCC(=O)c2ccc3c(c2)NC(=O)CO3)ccc1F	0.2%	31.6µM*	-4.6%	>57	-2.6%	-5.1%
O=C1c2oc3ccc(Cl)cc3c(=O)c2C(c2cccnc2)N1Cc1ccco1 (stereo not given)	-6.6%	4.4%	3.2%	.	12.6µM*	42.4%
Cc1c(C(=O)NCCC2=CCCCC2)oc2ccc(S(=O)(=O)N3CCOCC3)cc12	0.8%	?	15.8µM*	>57	-3.3%	0.7%
COc1ccc(-c2coc3cc(O)cc(O)c3c2=O)cc1	-8.8%	15.8µM*	-26.8%[25.6 µM]	?	-15.9%[25.5 µM]	?
Cc1nc2cnc(N3CCN(C)CC3)nc2n(-c2ccccc2)c1=O	-5.2%	11.1%	6.8%	.	-1.6%[11.4 µM]	6.5%
O=C1C(Cl)=C(NC2CCc3ccccc32)C(=O)c2ncccc21 (stereo not given)	?	?	-17.2%	.	.	25.1µM*
O=C(Nc1ccon1)c1cc2c(s1)CCCC2	?	119.8%	-12.9%	>57	2.4%	-3.7%
Cc1ccc(C(=O)CSC2=NC(N)=C(C#N)C3(CCCCC3)C2C(N)=O)cc1 (stereo not given)	-15.7%[11 µM]	?	?	.	-10.5%	3.16µM*
CC(=O)SC[C@@H](Cc1ccccc1)C(=O)NCC(=O)OCc1ccccc1	1.2%[26 µM]	-7.6%[25.7 µM]	9.9%[25.6 µM]	.	13.9%[25.5 µM]	5.5%[25.6 µM]
Cc1noc(C)c1C(=O)N1CCC[C@@]2(CCN(c3ncccn3)C2)C1	-2.0%	-11.8%	7.6%	.	1.0%[11.4 µM]	3.2%
O=c1c(-c2ccc(F)cc2)nc2cnc(Nc3ccccc3)nc2n1Cc1cccs1	-4.6%	10.1%	-11.6%	.	-0.8%[11.4 µM]	77.5%
CCN1CCN(CCC(=O)Nc2ccccc2OC)CC1	1.3%	-5.0%	17.3%	>57	1.9%	8.5%

Screening results from PubChem.
